# Structures can show the parent of a compound that is named as a salt. ± gives the standard deviation of the averaged measurements.
# Columns and labels:
# Assay in all cases: growth (OD600 after 10 h); higher = more growth (less inhibition)
# [1] = tested on: E. coli TESEC Alr+ wild-type control; settings: compound 0.1 mM; raw OD600 reference: median of DMSO wells 0.241, cell-free background 0.041
# Experimental: (§1)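 TESEC Mtb Alr E. coli, or the Alr+ wild-type control, in 384-well plates with Prestwick library compounds at 0.1 mM and 1% DMSO, across arabinose induction levels of 1E3 to 1E7 nM. Growth is read as OD600 after 10 h at 37 °C in triplicate biological replicates.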
# E. coli TESEC Mtb Alr [2] = settings: compound 0.1 mM
# Experimental: as §1
# E. coli TESEC Mtb Asd = settings: compound 0.1 mM
# Experimental: (§2)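 TESEC E. coli strains in which the native enzyme is deleted and replaced by arabinose-inducible Mtb Asd, DapB, CysH or TrpD, each grown in its selective medium. Strains were screened against the Prestwick library at 0.1 mM and 1% DMSO in 384-well format at low and high arabinose induction. Growth is read as OD600 after 10 h in triplicate.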
# E. coli TESEC Mtb DapB = settings: compound 0.1 mM
# Experimental: as §2
# [3] = tested on: E. coli TESEC Alr+ wild-type control; settings: compound 0.1 mM; raw OD600 reference: median of DMSO wells 0.49, cell-free background 0.052
# Experimental: (§3)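 TESEC Mtb Alr E. coli (ΔaraC ΔtolC ΔentC Δalr ΔdadX, arabinose-inducible Mtb Alr) or the Alr+ wild-type control strain, grown in defined M9-fructose medium without D-alanine in 96-well plates with Prestwick library compounds at 0.1 mM and 1% DMSO. Low Alr induction is 0.1 µM arabinose and high induction is 10 mM arabinose.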
# E. coli TESEC Mtb Alr [4] = settings: compound 0.1 mM; remark: listed apart in the source
# Experimental: as §3
# [5] = arabinose 1000 nM, raw OD600 reference: median of DMSO wells 0.294, cell-free background 0.041
# [6] = arabinose 10000 nM, raw OD600 reference: median of DMSO wells 0.264, cell-free background 0.041
# [7] = arabinose 100000 nM, raw OD600 reference: median of DMSO wells 0.201, cell-free background 0.041
# [8] = arabinose 1000000 nM, raw OD600 reference: median of DMSO wells 0.193, cell-free background 0.041
# [9] = arabinose 10000000 nM, raw OD600 reference: median of DMSO wells 0.146, cell-free background 0.041
# [10] = arabinose induction (level): High, raw OD600 reference: median of DMSO wells 0.331, cell-free background 0.041
# [11] = arabinose induction (level): Low, raw OD600 reference: median of DMSO wells 0.417, cell-free background 0.041
# [12] = arabinose induction (level): High, raw OD600 reference: median of DMSO wells […], cell-free background 0.041
# [13] = arabinose induction (level): Low, raw OD600 reference: median of DMSO wells 0.227, cell-free background 0.041
# [14] = arabinose 100 nM, raw OD600 reference: median of DMSO wells 0.413, cell-free background 0.052
# [15] = arabinose 10000000 nM, raw OD600 reference: median of DMSO wells […], cell-free background 0.052
SMILES,growth [1],growth (E. coli TESEC Mtb Alr [2]; [5]),growth (E. coli TESEC Mtb Alr [2]; [6]),growth (E. coli TESEC Mtb Alr [2]; [7]),growth (E. coli TESEC Mtb Alr [2]; [8]),growth (E. coli TESEC Mtb Alr [2]; [9]),growth (E. coli TESEC Mtb Asd; [10]),growth (E. coli TESEC Mtb Asd; [11]),growth (E. coli TESEC Mtb DapB; [12]),growth (E. coli TESEC Mtb DapB; [13]),growth [3],growth (E. coli TESEC Mtb Alr [4]; [14]),growth (E. coli TESEC Mtb Alr [4]; [15])
CCCC(CCC)C(=O)O [Valproic acid],0.241 ± 0.0026,0.293 ± 0.0086,0.2722 ± 0.00032,0.22 ± 0.02,0.22 ± 0.0036,0.137 ± 0.0016,0.416 ± 0.018,0.404 ± 0.047,0.202 ± 0.011,0.246 ± 0.0077,0.478 ± 0.035,0.41 ± 0.01,0.358 ± 0.022
CN(C/C=C/c1ccccc1)Cc1cccc2ccccc12 [Naftifine hydrochloride],0.0432 ± 0.0006,0.0444 ± 0.001,0.04317 ± 0.00021,0.045 ± 0.0005,0.0437 ± 0.0015,0.0527 ± 0.00066,0.269 ± 0.035,0.313 ± 0.069,0.125 ± 0.008,0.133 ± 0.0053,0.374 ± 0.0058,0.266 ± 0.14,0.052 ± 0.0013
C=CC[N@@+]12CC[C@@]34c5ccccc5N5/C=C6/[C@H]7C[C@H]8[C@@]9(CC[N@@+]8(CC=C)C/C7=C/CO)c7ccccc7N(/C=C(/[C@@H](C[C@@H]31)/C(=C\CO)C2)[C@H]54)[C@@H]69 [Alcuronium chloride],0.214 ± 0.0094,0.255 ± 0.004,0.162 ± 0.0017,0.13 ± 0.0075,0.115 ± 0.0062,0.155 ± 0.0016,0.159 ± 0.0074,0.184 ± 0.044,0.197 ± 0.027,0.196 ± 0.023,0.456 ± 0.037,0.41 ± 0.013,0.351 ± 0.0099
CC(=O)OCC(=O)[C@@]1(OC(C)=O)[C@@H](C)C[C@H]2[C@@H]3C[C@H](F)C4=CC(=O)C=C[C@]4(C)[C@@]3(F)[C@@H](O)C[C@@]21C [Diflorasone Diacetate],0.159 ± 0.0032,0.178 ± 0.0085,0.162 ± 0.0026,0.194 ± 0.014,0.112 ± 0.0026,0.17 ± 0.0046,0.263 ± 0.03,0.228 ± 0.008,0.198 ± 0.03,0.221 ± 0.0089,0.398 ± 0.015,0.394 ± 0.014,0.289 ± 0.0096
CCN(CC)CCNC(=O)c1ccc(N)cc1 [Procainamide hydrochloride],0.239 ± 0.0037,0.306 ± 0.019,0.2558 ± 0.0023,0.209 ± 0.043,0.192 ± 0.002,0.141 ± 0.0042,0.341 ± 0.0095,0.42 ± 0.039,0.192 ± 0.015,0.201 ± 0.0082,0.634 ± 0.046,0.408 ± 0.01,0.364 ± 0.0095
COC(=O)Nc1nc2cc(C(=O)c3ccc(F)cc3)ccc2[nH]1 [Flubendazol],0.249 ± 0.026,0.307 ± 0.032,0.2591 ± 0.00086,0.197 ± 0.028,0.191 ± 0.0051,0.141 ± 0.0081,0.43 ± 0.019,0.491 ± 0.029,0.2 ± 0.01,0.231 ± 0.03,0.6 ± 0.078,0.414 ± 0.018,0.435 ± 0.011
CNC(C)CCC=C(C)C (stereo not drawn) [Isometheptene mucate],0.259 ± 0.012,0.314 ± 0.0099,0.266 ± 0.011,0.21 ± 0.025,0.177 ± 0.0051,0.1478 ± 0.0012,0.228 ± 0.035,0.397 ± 0.096,0.22 ± 0.0027,0.246 ± 0.018,0.51 ± 0.055,0.405 ± 0.017,0.314 ± 0.02
CC(=O)O[C@]1(C(C)=O)CC[C@H]2[C@@H]3C=C(Cl)C4=CC(=O)[C@@H]5C[C@@H]5[C@]4(C)[C@H]3CC[C@@]21C [Cyproterone acetate],0.1672 ± 0.001,0.168 ± 0.0067,0.125 ± 0.027,0.122 ± 0.0081,0.0693 ± 0.0035,0.0975 ± 0.0046,0.111 ± 0.041,0.109 ± 0.0055,0.135 ± 0.01,0.131 ± 0.011,0.355 ± 0.17,0.385 ± 0.035,0.0934 ± 0.024
Nc1nc(O)c2ncn(CCC(CO)CO)c2n1 [Penciclovir],0.25 ± 0.0069,0.31 ± 0.013,0.262 ± 0.0029,0.24 ± 0.042,0.18 ± 0.011,0.1665 ± 0.0015,0.228 ± 0.033,0.329 ± 0.033,0.226 ± 0.013,0.244 ± 0.02,0.455 ± 0.03,0.411 ± 0.0086,0.36 ± 0.021
"Cc1c(O)c(=O)n(-c2ccccc2)n1C [Antipyrine, 4-hydroxy]",0.2468 ± 0.00085,0.289 ± 0.012,0.252 ± 0.0096,0.211 ± 0.0099,0.182 ± 0.004,0.154 ± 0.0051,0.338 ± 0.034,0.375 ± 0.01,0.184 ± 0.01,0.206 ± 0.032,0.507 ± 0.069,0.405 ± 0.0081,0.37 ± 0.033
CCOc1ccc(Cc2nccc3cc(OCC)c(OCC)cc23)cc1OCC [Ethaverine hydrochloride],0.0471 ± 0.00059,0.0509 ± 0.0018,0.0528 ± 0.018,0.0664 ± 0.025,0.0659 ± 0.033,0.0686 ± 0.015,0.228 ± 0.0076,0.1635 ± 0.0016,0.156 ± 0.0076,0.165 ± 0.017,0.377 ± 0.051,0.403 ± 0.0076,0.0633 ± 0.0024
Nc1ccc(S(=O)(=O)Nc2ccc(Cl)nn2)cc1 [Sulfachloropyridazine],0.241 ± 0.0064,0.285 ± 0.029,0.174 ± 0.0032,0.231 ± 0.022,0.0969 ± 0.0044,0.165 ± 0.0072,0.392 ± 0.14,0.412 ± 0.042,0.193 ± 0.013,0.236 ± 0.03,0.425 ± 0.022,0.421 ± 0.005,0.28 ± 0.029
COc1cc(C(=O)NCc2ccc(OCCN(C)C)cc2)cc(OC)c1OC [Trimethobenzamide hydrochloride],0.2204 ± 0.0014,0.295 ± 0.0097,0.254 ± 0.011,0.201 ± 0.017,0.158 ± 0.0074,0.159 ± 0.0019,0.227 ± 0.059,0.385 ± 0.015,0.203 ± 0.021,0.253 ± 0.018,0.464 ± 0.066,0.412 ± 0.005,0.354 ± 0.022
Cc1cc(C(=O)NNCc2ccccc2)no1 [Isocarboxazid],0.253 ± 0.0036,0.319 ± 0.014,0.28 ± 0.0081,0.234 ± 0.0096,0.198 ± 0.0079,0.158 ± 0.0025,0.492 ± 0.0092,0.441 ± 0.039,0.211 ± 0.023,0.239 ± 0.035,0.463 ± 0.036,0.402 ± 0.014,0.362 ± 0.013
CCOC(=O)Nc1ccc2c(c1)N(C(=O)CCN1CCOCC1)c1ccccc1S2 [Moricizine hydrochloride],0.157 ± 0.0017,0.202 ± 0.0069,0.222 ± 0.0081,0.196 ± 0.012,0.1097 ± 0.00081,0.14 ± 0.0063,0.175 ± 0.018,0.228 ± 0.083,0.168 ± 0.0088,0.199 ± 0.022,0.354 ± 0.0077,0.3937 ± 0.0035,0.258 ± 0.022
COc1ccc(C[C@@H]2c3cc(OC)c(OC)cc3CC[N@+]2(C)CCC(=O)OCCCCCOC(=O)CC[N@@+]2(C)CCc3cc(OC)c(OC)cc3[C@H]2Cc2ccc(OC)c(OC)c2)cc1OC [Cisatracurium besylate],0.188 ± 0.0083,0.307 ± 0.0083,0.242 ± 0.014,0.166 ± 0.0072,0.119 ± 0.0042,0.156 ± 0.0018,0.307 ± 0.04,0.414 ± 0.032,0.168 ± 0.022,0.209 ± 0.021,0.497 ± 0.054,0.411 ± 0.0072,0.304 ± 0.0097

# — the supplement of paper PMC9262897, “Low-cost anti-mycobacterial drug discovery using engineered E. coli” (Nature Communications, 2022)
